PfHsp90 set2 = growth inhibition of PfHsp90-expressing yeast, primary screen, antimalarial PfHsp90 inhibitor project, S. cerevisiae, BacTiter-Glo luminescence, single point, set 2; BacTiter-Glo ATP, 48 h; yeast lacking PDR1 and PDR3 efflux regulators; inhibition, % at 9.4 µM; 0.32% of 310,000 active; AID 504621, 2011;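 active means every replicate shows inhibition above about 80%, whatever the replicate mean, limit read from the data; inconclusive means mean inhibition reaches the set limit but some replicate falls short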
CSC inhib = cancer stem cell viability inhibitors, primary screen, luminescence. cancer stem cell-like cells viability. 1.1% of 300,000 active. inhibition, % at 7.5 µM; in the data active means inhibition above about 75%; inconclusive means no clear call, values can overlap the other calls; tested in HMLE shEcad cells
Calb FLC = C. albicans growth inhibition with fluconazole, primary screen, CaCi-2 strain, Alamar Blue fluorescence; C. albicans CaCi-2 (fluconazole-resistant clinical isolate) + fluconazole, 48 h; growth inhibition, % (test concentration not listed); 0.57% of 300,000 active; AID 1979, 2009;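 active means growth inhibition above about 58% in most replicates, limit read from the data, passing the limit was not always enough; inconclusive means exactly half the replicates above a set limit; inactive means most replicates below a set limit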;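 further: all wells also contain fluconazole at 8 µg/ml as a sub-toxic cotreatment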
Shn3 3UTR inh = reduction of Shn3 3'UTR firefly luciferase signal, primary screen, Schnurri-3 inhibitor project, cell-based, Clone20 osteoblasts, set 2; Clone20 osteoblast Shn3 3'UTR firefly luciferase, 24 h; inhibition, % at 12.5 µM; 0.52% of 360,000 active; AID 588674, 2011;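 active means mean inhibition of at least 75% with every replicate also reaching 75%; inconclusive means mean inhibition at least 75% but some replicate below; inactive means mean inhibition below 75%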
Beta cell apopt = inhibitors of cytokine-induced beta cell apoptosis, primary screen, luminescence. INS-1E cytokine-induced death, ATP luminescence, 48 h; percent of positive-control rescue, neutral wells zero. protection from apoptosis, % (no concentration beside the values). 0.8% of 300,000 active. AID 435005, 2010;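 active means Every replicate reaches about 75%, or at least half do and their mean reaches it too, limit read from the data; inconclusive means At least half of replicates reach the limit but their mean does not; inactive means Under half of replicates reach the limit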;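 further: higher means more ATP so stronger rescue from cytokine killing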
Of the large screens only hits and unclear results are named; the others gave an inactive call. Shown are actives, neighbours in structure and some others; about 2.2% of the full set was active somewhere.

CCOC(=O)[C@@H](C)N(Cc1ccc(OC)cc1)S(=O)(=O)N(Cc1ccccc1)[C@H](C(=O)OC)C(C)C	none (no result: Calb FLC)
O=C(Nc1ccccc1F)c1ccc2ncsc2c1	Calb FLC 105 (no result: CSC inhib, Beta cell apopt)
CCCCNC(=S)N(C)/N=C/c1ccc2c(c1)OCO2	CSC inhib 83.1
CCCCNc1c(-c2ccc(OC)c(SC(C)CC)c2)nc2cnccn12 (stereo not given)	none (no result: CSC inhib, Calb FLC, Beta cell apopt)
Cc1cccc(N2CCN(C(=O)c3cn(C)c(=O)c4c3c3ccccc3n4C)CC2)c1C	Calb FLC 56.7
Cc1ccc(-c2nc(C(Cl)Cl)c3ccccc3n2)cc1	CSC inhib 132.2, Beta cell apopt 93.7
Nc1c2c(nc3sc4c(c13)CCCCC4)CCCCC2	Calb FLC 95
CCCOC(=O)c1ccc(Oc2c(-c3ccc(OC)cc3O)n[nH]c2C)cc1	CSC inhib 132
CCOC(=O)/C(=C/C=C1\Sc2cc(C)c(C)cc2N1CC)C(C)=O	none (no result: CSC inhib, Beta cell apopt)
Cc1ccc(NC(=O)CSCC(=O)OC(C)C(=O)Nc2ccc(S(N)(=O)=O)cc2)c(C)c1 (stereo not given)	none
COc1cnc(-c2ccccn2)nc1Sc1ccccc1Cl	Calb FLC 81, Beta cell apopt 86 (no result: PfHsp90 set2)
COc1ccccc1/C=C/CN1CCSCC1	none
Cc1cc(=O)oc2cc(OCCCC[n+]3ccccc3)ccc12	none
CCOC(=O)c1c(NC(C)=O)sc2c(OCC(O)CNC(C)(C)C)c(Br)ccc12 (stereo not given)	none
Cc1c[nH]c(=O)c([N+](=O)[O-])c1	none
CCC1CSC(Nc2ccc(C(=O)/C=C/c3ccc(Oc4ccccc4)cc3)cc2)=N1 (stereo not given)	none
CCOc1ccc2nc(NC(=O)Nc3ccccc3)sc2c1	none
O=C(CN1C(=O)NC2(CCCC2)C1=O)NNC(=O)c1ccc(F)cc1	none (no result: CSC inhib)
CCOC(=O)N1CCC(NC(=O)C2CCCN(Cc3nc(-c4cccc(Cl)c4)oc3C)C2)CC1 (stereo not given)	Beta cell apopt 78
NC(=O)C1CCN(c2nc(-c3cccc(Cl)c3)cs2)CC1	none (no result: PfHsp90 set2, Calb FLC)
COc1ccc(NC(=O)CN2C(=O)NC(C)(C3CC3)C2=O)cc1S(=O)(=O)N1CCCCC1 (stereo not given)	none (no result: CSC inhib, Calb FLC)
CC(=O)N(Cc1ccc(F)cc1)c1cccc(C)c1C	none
CC(C)(C)OC(=O)NCc1ccc(NC(=O)c2nc[nH]c2C(=O)NCCN(CCNC(=O)c2[nH]cnc2C(=O)Nc2ccc(CNC(=O)OC(C)(C)C)cc2)CCNC(=O)c2[nH]cnc2C(=O)Nc2ccc(CNC(=O)OC(C)(C)C)cc2)cc1	none (no result: Calb FLC)
Cc1cc(N/N=C/c2c(O)ccc3ccccc23)nc(-c2ccccc2O)n1	Calb FLC 81.9, Beta cell apopt 88.7
CCCCC(CC)CN=C(N)NC(N)=NCCCCCCN=C(N)NC(N)=NCC(CC)CCCC (stereo not given)	PfHsp90 set2 110, CSC inhib 103, Shn3 3UTR inh 97, Beta cell apopt 114 (no result: Calb FLC)
Cc1ccc(C(=O)c2c(C)oc3c2C(=O)C(=O)c2ccccc2-3)cc1	Shn3 3UTR inh 96.3, Beta cell apopt 124.1 (no result: PfHsp90 set2)
COc1c(Br)cc(Br)cc1/C=N/NC(=O)c1cccnc1	none
O=C(c1cc(-c2ccc(O)cc2)on1)N1CCN(c2ccc(F)cc2)CC1	CSC inhib 111.4
Cc1cc(Nc2cccc(F)c2)nc(-c2ccccc2O)n1	CSC inhib 101.6
Cc1c(Cc2ccccc2)c(NCCN(C)C)n2c(nc3ccccc32)c1C#N	PfHsp90 set2 110.7
O=C1C(Cl)=C(Nc2ccccc2)C(=O)c2ccccc21	CSC inhib 111.7, Shn3 3UTR inh 96.4
Cc1ccc(-n2c(-c3ccc(Cl)cc3)c[n+]3c2CCC3)cc1	none
COc1cccc(N2CCN(c3ncnc4c3[nH]c3ccc(F)cc34)CC2C)c1 (stereo not given)	PfHsp90 set2 inconclusive, Shn3 3UTR inh 96.5, Beta cell apopt 109.7
CC(C)CC(=O)Nc1ccc(C(=O)COC(=O)C2CCC2)cc1	none
Cc1ccccc1S(=O)(=O)Oc1cccc2c(O)cccc12	none
O=C(CCCOc1ccccc1)Nc1nc2ccccc2[nH]1	none
O=c1[nH]c(CN2CCN(c3ccc(O)cc3)CC2)nc2scc(-c3ccc(Cl)cc3)c12	CSC inhib 105
O=C(N/N=C/c1c(O)n(Cc2ccccc2)c(=O)c2ccccc12)c1cccnc1	none
O=C(c1cc(-c2ccc3c(c2)OCO3)on1)N1CCN(c2ccc(F)cc2)CC1	none (no result: CSC inhib, Beta cell apopt)
Cc1[nH]nc(-c2ccc(O)cc2O)c1Oc1ccccc1	none
CCOC(=O)c1nn(-c2ccc(F)cc2)c(-c2ccccc2)c1C(=O)c1ccccc1	CSC inhib 78.3
O=C(O)c1ccc(NC2=C(Cl)C(=O)c3ccccc3C2=O)cc1	CSC inhib 102.3, Shn3 3UTR inh 95.2
CCN(CC)CCOc1ccc(Br)cc1	none
O=c1c(O)c(-c2ccccc2)oc2cc(O)cc(O)c12	none (no result: CSC inhib, Calb FLC, Beta cell apopt)
CCOc1ccccc1C(=O)N/N=C/c1ccoc1	Calb FLC 104
NC(=O)c1ccc(N2CCN(S(=O)(=O)c3cccs3)CC2)c([N+](=O)[O-])c1	Beta cell apopt 82 (no result: Calb FLC)
O=C(Nc1cccc([N+](=O)[O-])c1)c1ccncc1	none
COc1cc(OC)cc(-c2nc3ccccc3c(=O)n2OC(=O)c2ccc(Br)cc2)c1	none
CCCCCc1ccc(OCCCC[n+]2ccccc2)c(CCCCC)c1	Calb FLC 100, Shn3 3UTR inh 90, Beta cell apopt 87
COc1ccc(/C=C/CN2CCCC(C(=O)c3ccc(OC)c(F)c3)C2)cc1 (stereo not given)	none
O=C(Nc1cccnc1)C1(F)C(F)(F)C(F)(F)C(F)(F)C(F)(F)C1(F)F	Beta cell apopt 110
Cc1ccc(C(=O)Nc2nc(C)c(C(=O)Nc3ccc4c(c3)CCC4)s2)cc1	CSC inhib 81
O=C(O)c1cc(-c2ccc(O)cc2)on1	Calb FLC 100.5
CCCNC(=O)c1ccc2c(=O)c(O)c(-c3ccc(OC)cc3)[nH]c2c1	Calb FLC 82
O=C(COC(=O)Cn1cc(C(F)(F)F)ccc1=O)NCc1ccccc1	none (no result: PfHsp90 set2, CSC inhib, Calb FLC, Beta cell apopt)
CCCCOc1ccc(C(=O)NNC(=O)C2C3C=CC(C3)C2C(=O)O)cc1 (stereo not given)	none (no result: CSC inhib)
O=c1c(Cl)c(NCCCO)cnn1-c1nc2ccccc2[nH]1	Calb FLC 78 (no result: Beta cell apopt)
FC(F)(F)COc1nc(N2CCOCC2)nc(N(c2ccccc2)c2ccccc2)n1	none (no result: CSC inhib, Beta cell apopt)
CCCCCCC[C@@H](C/C=C/CCC(=O)N(C)C/C(=C/Cl)C/C(=C\C(=O)N1CC(OC)=CC1=O)OC)OC	CSC inhib 140.0 (no result: Calb FLC)
C=C1CCN([C@@H](CC(C)C)C(=O)Nc2nc3ccc(Cl)cc3s2)S(=O)(=O)c2ccccc21	CSC inhib 102 (no result: PfHsp90 set2)
Cc1ccc2c(cnn2C(=O)CCC(=O)NC2CCCCC2)c1	none
O=C(CSc1nc2c(c(=O)n1-c1ccc(Br)cc1)SCC2)NCc1ccco1	Shn3 3UTR inh 92
Nc1nc2ncc(C(=O)c3cc(Cl)cc(Cl)c3O)cc2s1	none
CC(=O)N1N=C2c3ccccc3CCC2C1c1ccc(F)cc1 (stereo not given)	none (no result: PfHsp90 set2)

High-throughput results as filed in PubChem.
